EBV LMP1 NFkB = EBV LMP1-driven NF-kappaB luciferase reporter inhibitors, primary screen, cell-based, luminescence, single point. LMP1-induced NF-kappaB luciferase reporter cells. inhibition, % at 12.5 µM. hit rate 0.69% among 350,000. AID 504558, 2011; in the data active = inhibition above about 41%
TROY NFkB inh = inhibitors of TROY-driven NF-kB signaling, primary screen, Q293 LMP1-TROYcd cells, NF-kB luciferase, uHTS; Q293 LMP1-TROYcd NF-kB luciferase reporter, 4 h; inhibition, % at 10 µM; hit rate 0.98% among 360,000; AID 1347056, 2019;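 active = compounds whose plate-normalised and pattern-corrected inhibition of the luciferase reporter signal at the single screening dose is 50% or more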
MITF TRPM1 inh = inhibitors of MITF-dependent TRPM1 promoter reporter, primary screen, cell-based, SK-MEL-5, single point, luciferase | inhibition, % at 12.5 µM | SK-MEL-5 TRPM1 promoter luciferase, 24 h | hit rate 0.83% among 330,000 | AID 488899, 2010;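 active = mean inhibition across replicates of 60% or more, whatever share of single replicates reaches that level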
TWEAK Fn14 block = inhibitors of TWEAK-Fn14 signaling, primary screen, luciferase reporter cells, uHTS; inhibition, % at 10 µM; hit rate 2% among 360,000; TWEAK-stimulated Fn14 reporter cells, luciferase luminescence, 8 h; AID 1159606, 2016; in the data active = inhibition above about 50%
Shn3 inh set2 = reduction of Shn3 3'UTR firefly luciferase signal, primary screen, Schnurri-3 inhibitor project, cell-based, Clone20 osteoblasts, set 2; hit rate 0.52% among 360,000; inhibition, % at 12.5 µM; Clone20 osteoblast Shn3 3'UTR firefly luciferase, 24 h;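 active = mean inhibition of at least 75% with every replicate also reaching 75%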
Peg3 prom inh = Peg3 promoter-driven luciferase inhibitors, primary screen, cell-based, HeLa, luciferase luminescence; inhibition, % at 20 µM; HeLa PEG-Prom luciferase reporter, overnight; hit rate 1.7% among 360,000;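 active = inhibition of at least 50% at 20 µM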
Of the large screens only hits and unclear results are named; the others gave an inactive call; ! = a repeat was not active. Rows were chosen to be rich in hits. Some 4.1% of all compounds tested hit in one or more screens of this group.

COc1cc(OC)nc(Nc2nc(C(N)Cc3ccc(F)cc3)cs2)n1 (centres undefined)	Peg3 prom inh 96 (no result: EBV LMP1 NFkB, MITF TRPM1 inh)
O=C(COc1ccc(-c2nnco2)cc1)Nc1c(Cl)cccc1C(F)(F)F	none
O=C(NC1CCCCC1)C1CCN(C(=O)c2ccc(Cl)cc2)CC1	none
CC1CCC(C(C)C)C(OC(=O)Cn2c(-c3ccc(Br)cc3)[n+](C)c3ccccc32)C1 (centres undefined)	MITF TRPM1 inh 90.7, TWEAK Fn14 block 55.9!, Peg3 prom inh 95.6!
COCC1CCN(C(=O)c2cc(COc3ccc(F)cc3Cl)on2)C1 (centres undefined)	TWEAK Fn14 block 94 (no result: MITF TRPM1 inh)
O=C(NNC(=O)c1ccccc1-n1cccc1)c1ccc(Cl)cc1	TWEAK Fn14 block 83.2
O=C(COC(=O)CCc1ccccc1)NNC(=O)c1ccccc1	none
Cc1cccc(CCN(CC(=O)NCc2ccc(F)cc2)C(=O)c2csnn2)c1	none
COc1ccc(NC(=O)CSCC(=O)Nc2nnc(C)s2)cc1	none
CCOC(=O)C1=C(COC(=O)COc2ccc(C#N)cc2)NC(=O)NC1C (centres undefined)	TWEAK Fn14 block 90
C#CCCc1ccccc1/C=[N+](/C)[O-]	MITF TRPM1 inh 65, TWEAK Fn14 block 51
COc1cc(C(=O)OC(C)C(=O)NC2CCCCC2C)c([N+](=O)[O-])cc1OC (centres undefined)	none
CC(NC(=O)CN1C(=O)NC2(CCCC2)C1=O)c1ccc(Cl)cc1Cl (centres undefined)	none
Oc1ccccc1C1NN=C(c2ccccc2)S1 (centres undefined)	TWEAK Fn14 block 56
COc1ccc(NS(=O)(=O)c2cc3c4c(c2)CCN4C(=O)CC3)c(OC)c1	none
CC(OC(=O)c1cc(S(=O)(=O)N2CCOCC2)ccc1F)C(=O)NC1CCCCC1C (centres undefined)	none
C/C(N)=C(/C#N)C(=O)COC(=O)c1ccc(NC(N)=O)cc1	none
c1cnc2c(c1)ccc1cccnc12	MITF TRPM1 inh 79!, Shn3 inh set2 95!
COCCn1c(C)cc(C(=O)CSc2nc3ccccc3c(=O)[nH]2)c1C	TWEAK Fn14 block 69
O=C(Cc1csc(Nc2nc(=S)[nH]c3ccccc23)n1)N1CCN(c2cccc(C(F)(F)F)c2)CC1	Peg3 prom inh 80
COc1ccc(C(=O)Nn2c(SCC(=O)c3ccc(Cl)cc3)nc3ccccc3c2=O)cc1	EBV LMP1 NFkB 48, TROY NFkB inh 79, TWEAK Fn14 block 91
COc1cccc(C2Nc3ccc4ccccc4c3C3=C2C(=O)CCC3)c1O (centres undefined)	MITF TRPM1 inh 64.4
O=C(c1cc(-c2ccccc2Cl)nc2ccc(Br)cc12)N1CCN(c2ccccn2)CC1	TROY NFkB inh 69.3, TWEAK Fn14 block 58.2, Peg3 prom inh 92.2
Cc1ccccc1NC(=S)NN1CCN(C)CC1	TWEAK Fn14 block 73.9 (no result: TROY NFkB inh)
Cn1c(N)c(C(=O)CCl)c(=O)n(Cc2ccccc2)c1=O	none
C[C@H](CO)N1C[C@H](C)[C@@H](CN(C)S(=O)(=O)c2ccccc2)Oc2c(NC(=O)C3CCCCC3)cccc2C1=O	none
Cc1csc(CNC(=O)c2cc(COc3c(C)cccc3C)on2)n1	none
COc1ccccc1Cn1c(-c2ccco2)nc2nc3ccccc3nc21	none
Cc1cccc(-n2c(=O)[nH]c3c(C(N)=O)nc(-c4ccccc4Cl)nc32)c1	none
Cc1ccc2c(c1)Oc1ccc(NC(=O)CCl)cc1C(=O)N2	MITF TRPM1 inh 90.5, Peg3 prom inh 99.8
COc1cc(/C=C2/C(=O)c3cccc([N+](=O)[O-])c3C2=O)c(Br)cc1O	TWEAK Fn14 block 57, Peg3 prom inh 110
COc1ccc(N2C(=O)C(C)(C)C2c2c(O)ccc3ccccc23)cc1 (centres undefined)	none
O=C(C1CCC(Cn2c(=S)[nH]c3ccccc3c2=O)CC1)N1CCN(c2ccccn2)CC1 (centres undefined)	TWEAK Fn14 block 55.6
O=c1oc(CCCO)cc2ccccc12	none
CC(CN1CCCCC1)OC(=O)/C=C/c1ccccc1 (centres undefined)	none
CC(C)C[C@H]1CNC(=S)N1CC1CCCN1C[C@H](Cc1ccccc1)N1C[C@H](Cc2ccc(O)cc2)N(CC2CCCCC2)C1=S (some centres undefined)	Peg3 prom inh 59
COc1ccc(C2=C3C(=O)OCC3Cc3ncn(Cc4ccccc4)c32)cc1 (centres undefined)	none
Nc1cccc2nsnc12	none
O=C(c1ccccc1)N1CCN(c2ncnc3sc4c(c23)CCC4)CC1	Shn3 inh set2 85
Cc1ccc(N=Cc2ccccc2O)cc1Cl	TWEAK Fn14 block 59
COc1ccc(CNC(=O)c2c(C)oc3c2C(=O)c2ccccc2C3=O)cc1	TROY NFkB inh 55.7, MITF TRPM1 inh 104.0, TWEAK Fn14 block 98.8, Peg3 prom inh 102.1
COc1ccc(C)cc1NC(=O)CNC(C)C(=O)Nc1ccc(C(C)=O)cc1 (centres undefined)	none
CN1CCN(C2=C(NS(=O)(=O)c3ccccc3)C(=O)c3ccccc3C2=O)CC1	MITF TRPM1 inh 78.0
O=C1C=CC2(O[C@H](c3ccccc3)[C@@H](c3ccccc3)O2)[C@H](Sc2ccccc2O)C1	EBV LMP1 NFkB 82.2, TROY NFkB inh 80.2, MITF TRPM1 inh 94.2, TWEAK Fn14 block 104.8, Shn3 inh set2 95.6, Peg3 prom inh 107.8
O=c1[nH]c2ccc(Cl)cc2c(-c2ccccc2)c1SC(=S)N1CCCCC1	TWEAK Fn14 block 77.2
O=C(c1ccco1)N1CCN(Cc2cc(=O)oc3cc(O)ccc23)CC1	none
O=C(COC(=O)c1ccc(O)cc1O)Nc1nnc(-c2ccccc2)o1	none
O=C(Nc1cc(S(=O)(=O)Nc2ccc(Cl)cc2)ccc1O)c1ccc(S(=O)(=O)N2CCCCCC2)cc1	TROY NFkB inh 57.3
CCOC(=O)c1cnc2c(C)cc(Cl)cc2c1N1CCN(C)CC1	none
CCN1CCN(C(=O)CCn2c(=O)c3cccn3c3cccnc32)CC1	none
CN(CC(=O)Nc1ccc(Cl)c(S(=O)(=O)N2CCOCC2)c1)C(=O)c1ccc(C#N)cc1	none
CN1CCN(CCCN2c3ccccc3Sc3ccc(Cl)cc32)CC1	Peg3 prom inh 63
CN1CCN(C(=O)c2ccc(S(=O)(=O)N(C)c3ccccc3)cc2)CC1	none (no result: MITF TRPM1 inh)
COc1ccc(CCn2c(=S)[nH]c3cc(C(=O)NCc4ccco4)ccc3c2=O)cc1OC	MITF TRPM1 inh 91, TWEAK Fn14 block 52, Peg3 prom inh 51
CCOC(=O)C1=C(COC(=O)COc2ccc(C(C)=O)cc2)NC(=O)NC1C (centres undefined)	none
COc1ccc2c(-c3cc4ccc(OCc5ccc(F)cc5)cc4oc3=O)cc(=O)oc2c1	Peg3 prom inh 76.4

Assay outcomes from PubChem BioAssay.
